Experimental data published in PubChem BioAssay.
Potency and affinity values are given separately. Calls of active or inactive are those of the source. Where a call stands in place of a potency, no number is given. The rule behind the calls is not given here.

Experiment: HepG2 cell cytotoxicity, dose response, cytotoxicity control, plate reader, cherry-pick, antagonist series (AID 743416)
Details: series mostly up to 26 µM
With `COc1cccc(C(=O)Nc2ccc3c(c2)OC[C@@H](C)N(CC2CC2)C[C@H](C)[C@H](OC)CN(C)C3=O)c1` the outcome was “inactive”. For `O=C(NCCOc1ccccc1)[C@@H]1CCCN1C(=O)c1cccs1`, the outcome was “inactive”. In the case of `CC(C)N(C(=O)Nc1ccc2nsnc2c1)C(C)C`, the outcome is reported as “inactive”. In the case of `Cc1cc(Cl)ccc1OCCCC(=O)Nc1cc(S(=O)(=O)N2CCOCC2)ccc1N1CCOCC1`, the outcome is reported as “inactive”. For `C[C@@H]1CN([C@@H](C)CO)C(=O)c2cccc(NC(=O)Nc3ccc(C(F)(F)F)cc3)c2O[C@H]1CN(C)C(=O)Nc1cccc2ccccc12`, the outcome was “inactive”. With `O=C(Nc1cc(S(=O)(=O)Nc2ccccc2Cl)ccc1O)c1ccc(F)cc1F` the outcome was “inactive”. For `CO[C@@H]1CN(C)C(=O)c2ccc(NC(=O)C3CC3)cc2OC[C@@H](C)NC[C@@H]1C`, the outcome was “inactive”. In the case of `O=C(C[C@H]1C=C[C@@H](NC(=O)C2CCC2)[C@H](CO)O1)NCCCN1CCOCC1`, the outcome is reported as “inactive”. In the case of `CC(C)NC(=O)Nc1ccc2c(c1)C(=O)N([C@H](C)CO)C[C@@H](C)[C@H](CN(C)S(C)(=O)=O)OCCCC[C@H](C)O2`, the outcome is reported as “inactive”. For `COc1ccc(-c2noc(CCC(=O)N3CCN(c4ccc(Cl)cc4)CC3)n2)cc1`, the outcome was “inactive”. With `Cc1cccn2c(CNCC3(c4ccccc4)CCCC3)c(C(=O)N3CCOCC3)nc12` the outcome was “inactive”. With `Cn1cnc(S(=O)(=O)N2C[C@@H](O)COC[C@H]3O[C@H](CC(=O)NC4CCCC4)CC[C@@H]32)c1` the outcome was “inactive”. In the case of `CCc1nc(Sc2nnnn2-c2ccccc2)c2c3c(sc2n1)CCCC3`, the outcome is reported as “inactive”. For `Cc1ccc2nc(-c3ccc(NC(=O)c4cccnc4)cc3)oc2c1`, the outcome was “inactive”.
